Assay outcomes: PubChem, several laboratories
A selection: hits, their analogues and other compounds. The true share with any hit is near 2.2%.
NALP1 inh – blocks the NALP1 inflammasome reconstituted in yeast. S. cerevisiae NALP1/ASC/caspase-1 growth, X-gal OD620, 72 h. inhibition, % at 10 µM. 0.61% of 280,000 active; in the data active = inhibition mostly above about 24%, no sharp cut-off; inactive = mostly below about 32%
NALP3 yeast inh – inhibitors of NALP3 inflammasome in yeast. Yeast reconstituted NLRP3/ASC/caspase-1, beta-gal luminescence, 24 h. 0.39% of 330,000 active. inhibition, % at 10 µM;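 active = inhibition of 50% or more; inactive = inhibition below 50%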;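 note: plate controls were induced DMSO wells for no effect and uninduced yeast grown without galactose for full effect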
PolyA inhibitor – yeast polyadenylation inhibition. AID 1875. activity score, % at 12 µM. 0.02% of 300,000 active. S. cerevisiae SKY197-pL101 polyadenylation reporter, beta-gal luminescence; efflux-impaired pdr1/pdr3 knockout yeast; score 100 = 6 SD above DMSO;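 active = lowest replicate activity score at least 50, where 100 means six control SD above control mean; inconclusive = lowest score under 50 but half or more replicates reach 50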;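 note: yeast exposed to compound for 9 h at 30 °C; higher score means more reporter readthrough which indicates perturbed polyadenylation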
dFosB act – activators of mouse delta FosB homodimer | P13346 | purified delta FosB, TAMRA-CDK5 oligo fluorescence polarization; percent of positive-control signal above neutral wells | activation, % at 25 µM | 0.99% of 340,000 active | AID 493131;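 active = mean activation above about 17%, with every replicate also reaching it, limit read from the data, passing the limit was not always enough; inconclusive = only one of the two conditions met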
Target sequence (P13346 whole entry, looked up): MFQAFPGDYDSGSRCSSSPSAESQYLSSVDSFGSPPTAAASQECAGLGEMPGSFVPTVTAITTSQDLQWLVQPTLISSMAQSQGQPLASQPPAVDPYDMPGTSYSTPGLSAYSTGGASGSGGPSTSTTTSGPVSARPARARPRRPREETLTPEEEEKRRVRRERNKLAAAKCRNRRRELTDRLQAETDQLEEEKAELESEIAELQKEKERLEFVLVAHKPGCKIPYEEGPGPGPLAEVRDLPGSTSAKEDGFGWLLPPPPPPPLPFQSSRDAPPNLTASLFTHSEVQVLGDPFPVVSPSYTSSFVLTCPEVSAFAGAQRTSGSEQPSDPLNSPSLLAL
ZTA DNA inh – ZTA (EBV) inhibition in EBNA-1 counter-screen | inhibition, % at 11 µM | 0.15% of 320,000 active | P03206 | ZTA-DNA binding, fluorescence polarization; in the data active = inhibition above about 33%
Target sequence (P03206 whole entry, looked up): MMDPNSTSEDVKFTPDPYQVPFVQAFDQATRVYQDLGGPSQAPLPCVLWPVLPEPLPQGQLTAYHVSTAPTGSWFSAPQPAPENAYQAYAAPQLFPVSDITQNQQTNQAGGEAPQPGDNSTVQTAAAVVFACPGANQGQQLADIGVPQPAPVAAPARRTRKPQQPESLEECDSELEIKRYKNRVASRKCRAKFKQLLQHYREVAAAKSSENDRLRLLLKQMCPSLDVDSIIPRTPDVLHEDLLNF
EBNA-1 inh – blocks EBNA-1 binding to DNA; 0.34% of 300,000 active; inhibition, % at 14.8 µM; EBNA-1 DNA binding, fluorescence polarization; AID 1950; in the data active = inhibition above about 28%
NALP3 confirm – NALP3 inhibition confirmation in yeast; inhibition, % at 10 µM; shares compounds with NALP3 yeast inh; 81% of 1,300 active; yeast expressing human NALP3, luminescence; in the data active = inhibition above about 48%
Casp1-ASC yeast – counter-screen for NALP3 inhibitors: yeast caspase-1-ASC; shares compounds with NALP3 yeast inh; yeast expressing Caspase-1-ASC, luminescence counter screen; inhibition, % at 10 µM; 66% of 1,000 active; AID 488784
NALP3 yeast rt – confirmation retest of NALP3 inhibitors in yeast; shares compounds with NALP3 yeast inh; yeast expressing human NALP3, luminescence read-out; inhibition, % at 10 µM; 53% of 1,000 active
* hit, by the source's call; ? = inconclusive; . = no result shown. Cut-off read from the data, not from the text of the source, unless noted: active = inhibition above about 50%; inactive = the rest.

SMILES	NALP1 inh	NALP3 yeast inh	PolyA inhibitor	dFosB act	ZTA DNA inh	EBNA-1 inh	NALP3 confirm	Casp1-ASC yeast	NALP3 yeast rt
Cc1occc1C(=O)NC(C)C12CC3CC(CC(C3)C1)C2 (configuration not stated)	3	30	-70	-20	-3	-16	.	.	.
Cc1sc2cc3c(c(C(=O)c4ccccc4)[n+]2c1C)-c1cccc2cccc-3c12	10	.	-51	.	0	2	.	.	.
CC1CN(c2nc(N(C)c3ccccc3)nc(N)c2[N+](=O)[O-])CC(C)O1 (configuration not stated)	8	53*	8	-2	-8	12	44	40	44
CN(C)c1ccc(-n2cccc2/C=C/[N+](=O)[O-])cc1	-3	61*	1	-6	4	-2	65*	.	.
O=C(NCCS(=O)(=O)c1ccc(Br)cc1)c1ccc(Cl)cc1Cl	14	14	4	0	12	-3	.	.	.
N#CC12CCCCC1CC1CCCCC1(C#N)N2CCO (configuration not stated)	8	16	-3	3	-18	-19	.	.	.
Cc1cccc(N2CCN(C(=O)CCc3nc4ccccc4c(=O)[nH]3)CC2)c1C	.	15	.	-7	.	.	.	.	.
Cc1cccnc1Nc1nc(-c2ccccn2)cs1	12	74*	-24	-5	-6	-1	84*	97*	92*
C/C(=N\NC(=O)c1cccc(Br)c1)c1ccccn1	39	61*	7	-12	-14	2	84*	85*	69*
Cc1ccc(CSc2ncnc3c2cnn3-c2ccccc2)cc1	24	-27	1	5	1	-6	.	.	.
Cc1nc(SCCc2nc3ccccc3[nH]2)c2oc3ccccc3c2n1	.	5	.	6	.	.	.	.	.
O=S(=O)(c1ccc(Br)s1)N1CCN(CCc2ccccc2)CC1	.	61*	.	4	-12	.	63*	34	28
COc1ccc(CC(=O)Nc2ccc(/C(C)=N\NC(=O)c3ccc(Br)o3)cc2)cc1	11	-1	20	-1	.	.	.	.	.
CSc1ncc(C(=O)Nc2ccccc2)cn1	11	59*	15	2	.	.	72*	57*	55*
CC(C)n1c(-c2ccco2)csc1=Nc1cccnc1	9	53*	-13	2	2	2	11	.	.
COCCn1c(N)c(N(Cc2ccccc2)C(=O)CSCC(=O)Nc2ccc(OC)cc2)c(=O)[nH]c1=O	.	7	6	-14	-2	7	.	.	.
Cc1ccc(C(NC(=O)c2ccccc2)C(Cl)Cl)cc1 (configuration not stated)	20	15	3	-6	9	5	.	.	.
C[C@]12CC[C@H](O)CC1=CCC1C2CC[C@@]2(C)C1CCC21OCCO1 (some centres not stated)	.	57*	.	-4	.	.	63*	.	.
O=C(NC(Nc1nc2ccc([N+](=O)[O-])cc2s1)(C(F)(F)F)C(F)(F)F)c1ccccc1Cl	105*	74*	-23	-4	-18	9	94*	87*	94*
Clc1ccc(NCc2ccsc2)cc1	9	12	15	.	-11	-19	.	.	.
CCOC(=O)c1nc2sc3c(c2c(=O)[nH]1)CCC(C)C3 (configuration not stated)	.	17	0	-7	-2	1	.	.	.
CN1c2ccccc2Sc2cc(N)ccc21	52*	64*	-40	-4	-1	-11	39	74*	61*
O=c1c(O)c(-c2cccs2)oc2ccccc12	50	67*	22	4	10	-17	87*	79*	73*
Cc1c(NC(=O)c2cnc(Cl)c(Cl)c2)c(=O)n(-c2ccccc2)n1C	26	-13	-23	-5	-7	-12	.	.	.
O=c1c2ccccc2nc(-c2ccc([N+](=O)[O-])cc2)n1O	1	58*	?	5	2	1	74*	51*	58*
SMILES	NALP1 inh	NALP3 yeast inh	PolyA inhibitor	dFosB act	ZTA DNA inh	EBNA-1 inh	NALP3 confirm	Casp1-ASC yeast	NALP3 yeast rt
CN(CCOc1ccccc1)c1ccc(S(=O)(=O)N2CCCCC2)cn1	-9	55*	-6	-6	1	-23	60*	47	52*
COc1ccc(C(=O)NC(=S)Nc2ccc(N3CCCC3)cc2)cc1	0	6	0	-4	-5	-9	.	.	.
Cc1noc2ncnc(Oc3ccc4ccccc4c3)c12	6	29	-9	-1	-4	-8	.	.	.
N#C/C(=N\Nc1ccc(Cl)cc1)C(=O)c1ccsc1	14	55*	-33	-6	6	5	35	.	.
COc1cc(C#N)ccc1OCC(=O)N1CCc2ccccc2C1	7	10	1	-7	0	3	.	.	.
CCCNC(=O)C1CCC(CNS(=O)(=O)c2ccc3c(c2)CC(C)N3C(C)=O)CC1 (configuration not stated)	-20	-4	-2	-6	-24	-20	.	.	.
O=C(Nc1ccc2nc3n(c(=O)c2c1)CCCCC3)c1cc([N+](=O)[O-])ccc1F	27	63*	-25	-10	14	-19	80*	69*	56*
COc1ccc2nc(SCC(=O)NC3CCCC3)c(C)cc2c1	14	58*	14	-9	-8	-9	71*	53*	49
COc1cc(C=O)c(Br)cc1OCC(=O)NCCc1ccccc1	-12	-112	-1	1	6	-3	-19	.	.
O=C(Nc1ccc(NC(=O)c2cccs2)cc1)c1cccs1	6	2	13	10	6	1	.	.	.
CCc1ccc(C(=O)NNc2cc(Cl)ccc2Cl)cc1	6	65*	0	10	3	4	66*	61*	60*
O=S(=O)(Nc1ccc(-n2cnnn2)cc1)c1ccc(Cl)s1	.	-2	.	-4	.	.	.	.	.
Cc1ccc(C2(C)NC(=O)N(CC(=O)NC(C)c3ccccc3)C2=O)cc1 (configuration not stated)	9	19	-3	4	-3	6	.	.	.
O=C1CSC(=S)N1Cc1cccs1	.	.	.	-2	.	.	.	.	.
C/C(=N/NC(=O)c1ccc(C(C)(C)C)cc1)c1ccccn1	.	66*	6	-22	-9	3	55*	83*	79*
CCOC(=O)c1c(CSC(=N)N)n(C)c2cc(Br)c(OC(C)=O)cc12	.	6	6	13	3	3	.	.	.
CC(=O)n1cc(/C=N/NC(=O)c2ccc(Cl)cc2)c2ccccc21	5	23	12	6	2	-1	.	.	.
Nc1ccc(Br)cc1-c1nc2ccccc2[nH]c1=O	-1	54*	-4	-9	4	-6	24	.	.
